Measurements reported in PubChem BioAssay (EPA / NIEHS).
Activity calls are given as the source filed them. Rule for the calls: active = hit-call score of the fitted dose curve at least 0.9, where 1 is the maximum; inconclusive = response in the unintended direction; inactive = score below 0.9.

Each compound was assayed on DIO2 (gene 1734) (assay: CCTE_GLTED_hDIO2: CCTE's human Deiodinase 2 (DIO2) Inhibition Assay, Great Lakes Toxicology and Ecology Division (GLTED) Lab (AID 2284050)).
Protocol: CCTE_GLTED_hDIO2 is a cell-free, single-readout assay designed to test the inhibitory activity of chemicals toward human iodothyronine Deiodinase type 2 (DIO2) enzyme. Enzyme is incubated in presence of test chemical for 3 hours during which uninhibited enzyme liberates free iodide from substrate. Free iodide is measured in a second step using the Sandell-Kolthoff method.CCTE_GLTED_hDIO2 is the assay component measured from the CCTE_GLTED_hDIO2 assay. It is designed to make measurements of enzyme activity, a form of enzyme reporter, as detected with absorbance signals by spectrophotometry.Data from the assay component CCTE_GLTED_hDIO2 was analyzed into 1 assay endpoint. This assay endpoint, CCTE_GLTED_hDIO2, was analyzed in the positive analysis fitting direction relative to DMSO as the negative control and baseline of activity. Using a type of enzyme reporter, loss-of-signal activity can be used to understand changes in the enzymatic activity as they relate to the gene DIO2. Furthermore, this assay endpoint can be referred to as a primary readout, because the performed assay has only produced 1 assay endpoint. To generalize the intended target to other relatable targets, this assay endpoint is annotated to the 'deiodinase' intended target family, where the subfamily is 'deiodinase Type 2'.
Human deiodinase type 2 (hDIO2) assay, developed at Great Lakes Toxicology and Ecology Division (GLTED) within the EPA's Center for Computational Toxicology and Exposure (CCTE), is designed to test the chemicals' ability to inhibit DIO2. Assay is based on iodide release measured by the Sandell-Kolthoff method and is run in 96-well plate format with assay plates run in triplicate (n=3). The method used for the deiodinase assay was largely based on Renko et al. (2012, 2015). These works describe the utilization of the SK reaction to measure deiodinase-liberated iodide in a 96-well-plate format. The SK reaction is based on the reduction of the yellow-colored cerium IV to the non-colored cerium III by arsenic, with the rate of this reaction increased in the presence of iodide in a concentration-dependent manner (Sandell and Kolthoff, 1937). Iodinated test chemicals can interfere as competitive inhibitors, or if the stock chemical has contaminating free-iodide present. Other chemicals, e.g.: nitrite, iron, and thiocyanate can interfere with the Sandell-Kolthoff reaction (see Sandell and Kolthoff, 1937).

**Q.** With `CC(C)CCCCCCCCCCCCCCC(=O)O` as the compound, how does the AC50 read?
**A.** The AC50 was 100 µM (active).

**Q.** For `Oc1ccc2cc(SSc3ccc4cc(O)ccc4c3)ccc2c1`, which AC50 is on record?
**A.** Its AC50 is 22.2 µM (active).

**Q.** With `O=CCc1ccccc1` as the compound, how does the outcome read?
**A.** Its outcome is “inactive”.

**Q.** For `CCCCCCCCC=CCCCCCCCC1=NCCN1CCO`, which AC50 is on record?
**A.** Its AC50 is 60.9 µM (active).

**Q.** Which outcome does the source give for `Cc1cc(S(=O)(=O)O)ccc1N=Nc1c(O)ccc2ccccc12` here?
**A.** Its outcome is “inactive”.

**Q.** `CCOC(=O)[C@@H](C)Oc1ccc(Oc2nc3ccc(Cl)cc3o2)cc1` was tested. Which AC50 did it give?
**A.** Its AC50 is 23.5 µM (active).

**Q.** With `CCc1cc(Cc2cc(CC)cc(C(C)(C)C)c2O)c(O)c(C(C)(C)C)c1` as the compound, how does the AC50 read?
**A.** Its AC50 is 83.3 µM (active).

**Q.** `COc1ccc(N=Nc2cc(C)c(N=Nc3ccc(S(=O)(=O)O)cc3)cc2OC)cc1` was tested. Which AC50 did it give?
**A.** Its AC50 is 100 µM (active).

**Q.** `CCCCC(CC)COC(=O)c1ccc(O)cc1` (stereo unspecified) was tested. Which AC50 did it give?
**A.** The AC50 was 82.5 µM (active).

**Q.** `CCCCCCCCCCCCCCN(CCO)CCO` was tested. Which AC50 did it give?
**A.** The AC50 was 39.9 µM (active).

**Q.** With `CCCCCC(C=O)=Cc1ccccc1` as the compound, how does the AC50 read?
**A.** The AC50 was 62.6 µM (active).

**Q.** How did the AC50 turn out when `C=C(C)C(=O)OCCOC1CC2CC1C1C=CCC21` (stereo unspecified) was run?
**A.** Its AC50 is 13 µM (active).

**Q.** Which AC50 does the source give for `CCCCCCCCCCCCN1CCCCCC1=O` here?
**A.** Its AC50 is 116 µM (active).

**Q.** For `CCOc1ccc(N=Nc2ccc(C=Cc3ccc(N=Nc4ccc(OCC)cc4)cc3S(=O)(=O)O)c(S(=O)(=O)O)c2)cc1`, which AC50 is on record?
**A.** Its AC50 is 43.9 µM (active).

**Q.** With `C=C1CC[C@H](O)C/C1=C/C=C1\CCC[C@]2(C)[C@@H]([C@H](C)/C=C/[C@H](C)C(C)C)CC[C@@H]12` as the compound, how does the AC50 read?
**A.** The AC50 was 19.8 µM (active).

**Q.** `CCCCCCCCCCCCCC(=O)OCC(O)CO` (stereo unspecified) was tested. Which AC50 did it give?
**A.** Its AC50 is 100 µM (active).
